“And” between values parts separate entries of the source, which are not always exact repeats. Equal values may be shown once. Among all 220,000 compounds or so, about 2,600 (1.2%) were called active.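 The calls were made as follows: active = activation above the mean of all tested compounds plus 3 SD, set per screening run (cut at about 8.8% in these data); inactive = the rest.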 Only a selection was taken, and actives are over-represented in it overall. Where a structure was tested more than once in an assay, its records may differ in their call.

This is an account of results in PubChem BioAssay AID1321 (The Scripps Research Institute Molecular Screening Center, 2008).

For the assay, the target named is Wee1-like protein kinase (Homo sapiens) (UniProt P30291). Briefly: Wee1 degradation inhibitors, primary screen, cell-based, HeLa, Wee1K328M-luciferase, luminescence (AID 1321).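 Also: cells exposed to compound for 20 h before luminescence read; 0% = DMSO alone and 100% = MG132 at 30 µM.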 The conditions noted are these: HeLa Luc-Wee1K328M stability, at 5 µM, stronger effect = higher value, 100% = proteasome inhibitor MG132 effect.
In the case of `C/C(CC(=O)NC(C)c1ccccc1)=N\NC(N)=S` (stereo not given), the reporter increase was -1.77% (inactive). In the case of `COc1cc(OC)cc(/C(N)=N/O)c1`, the reporter increase is 5.93% (inactive).

Turning to `O=C(NCc1cccs1)C1CCN(S(=O)(=O)c2ccc(Cl)cc2)CC1`, the reporter increase was 0.23% (inactive). With `O=C(NCc1ccccc1)c1ccc(CNc2c(N3CCCC3)c(=O)c2=O)cc1` the figure was -2.66% (inactive); with `c1ccc(-n2ncc3c(N4CCCC4)ncnc32)cc1`, 5.02% (inactive). With `COc1ccc(OCC(=O)OCC(=O)Nc2ccc(S(=O)(=O)N3CCCCC3)cc2)cc1` the figure was -0.17% (inactive); with `COc1ccc(C(C)=O)cc1COc1ccc(Cl)c(C)c1`, 1.76% (inactive); with `CC(C)CNC(=O)/C=C/C(=O)O`, 31.4% (active) and -2.62% (inactive).

Turning to `NC(=O)Cc1ccc2sc(-c3ccccc3)nc2c1`, the reporter increase was 14.1% (active). The result for `FC(F)(F)c1cccc(-c2nc(COc3ccc(Cl)cc3Cl)no2)c1` reads 1.86% (inactive); that for `CC(C)=C1SC(N2CCN(c3ccc(C)c(Cl)c3)CC2)=NC1=O`, -2.39% (inactive); that for `Cc1ccccc1Nc1nc(N)nc(CSc2ccccc2)n1`, 5.12% (inactive). Consider `CN1CCN(c2ccc(S(=O)(=O)N3CCOCC3)cc2NC(=O)CCc2ccccc2)CC1`, for which the reporter increase is 1.28% (inactive). For the compound `CC(C)OC(=O)c1sc2nc3c(cc2c1N)C(=O)CCC3`, the reporter increase was 11.6% (active). `NS(=O)(=O)c1ccc(NC2=CC(c3ccc(F)cc3)N(c3ccc(S(N)(=O)=O)cc3)C2=O)cc1` (stereo not given): the reporter increase is 0.72% (inactive). As for `Cc1ccc(S(=O)(=O)/N=C(/NC(=S)Nc2c(C)n(C)n(-c3ccccc3)c2=O)c2ccccc2)cc1`, the reporter increase was -0.69% (inactive). Take `COc1ccc(-c2[nH]ncc2CN(C)Cc2cc(C)[nH]n2)c(F)c1`: the reporter increase was -2.83% (inactive). Take `CCN(CC)S(=O)(=O)c1ccc(NC(=O)CN(c2cccc(F)c2)S(C)(=O)=O)cc1`: the reporter increase was -1.26% (inactive).

As for `Cc1nc(/N=C(\N)NC(=O)NC2CCCCC2)nc2ccccc12`, the reporter increase was -1.12% (inactive). The result for `O=C(N/N=C/c1ccco1)c1csc2c1CCCC2` reads 9.05% (active).

Take `O=C(Cc1cc(=O)[nH][nH]1)N/N=C/c1ccccc1[N+](=O)[O-]`: the reporter increase was -4.24% (inactive). As to `CC(C)(C)c1ccc(/C=C/C(=O)NC2CCS(=O)(=O)C2)cc1` (stereo not given), the reporter increase was 2.93% (inactive). Take `O=C(NCCCN1CCCCCC1)c1ccc(N2CCCC2=O)cc1`: the reporter increase was 2.16% (inactive).

Turning to `CCN(CC)C(=O)c1sc2nc(-c3ccccc3)ccc2c1N`, the reporter increase was 15.4% (active).

Take `Cc1ccc(N2C(=O)CC(N3CCSCC3)C2=O)c(C)c1` (stereo not given): the reporter increase is -2.9% (inactive).

With `CCOc1cc(C2C(C(=O)OC)=CN(C3CCCC3)C=C2C(=O)OC)cc(Br)c1O`, the reporter increase was 14.3% (active). `CCOc1ncccc1C(=O)OCC(=O)NC1CC1`: the reporter increase is -1.43% (inactive). With `NS(=O)(=O)c1ccc(NC(=O)COC(=O)c2cc3ccccc3oc2=O)cc1` the figure was -2.85% (inactive); with `CC(=O)NCC(O)c1ccc([N+](=O)[O-])cc1` (stereo not given), -2.38% (inactive). On to `O=C(N/N=C/c1ccc(OCc2ccccc2)cc1)c1ccc(O)cc1`, for which the reporter increase is -1.31% (inactive).

Turning to `CC(=O)NCc1ccc(S(=O)(=O)NC2CCN(Cc3ccccc3)CC2)cc1`, the reporter increase was 0.4% (inactive). As for `O=C(Nc1ccccc1)Nc1ccc(C(F)(F)F)cn1`, the reporter increase was 0.31% (inactive).

`COc1ccccc1OCc1nc2ccccc2s1`: the reporter increase was 10.1% (active). As for `O=C(/C=C/Nc1ccc(S(=O)(=O)Nc2cnc3ccccc3n2)cc1)c1cccnc1`, the reporter increase is -0.5% (inactive).

Turning to `Cc1ccc(C(=O)OC(C)CN2CCOCC2)cc1` (stereo not given), the reporter increase is 2.34% (inactive). On to `COc1ccc(C2c3ccc(O)cc3Oc3ncn(CCCO)c(=N)c32)cc1OC` (stereo not given), for which the reporter increase is 2.84% (inactive). The result for `CC(C)(C)NC(=O)CN(C(=O)c1csnn1)c1ccccc1-c1ccccc1` reads 10.2% (active). The result for `CCS(=O)(=O)N1CCC(C(=O)N2CCN(c3ccccc3)CC2)CC1` reads -1.23% (inactive); that for `Cc1cc(C(=O)NNC(=S)Nc2ccccc2C)cs1`, 10.1% (active); that for `CN(CC(=O)Nc1ccc(F)cc1)CC(=O)Nc1ccc(Cl)c(S(=O)(=O)N2CCOCC2)c1`, -2.59% (inactive). Turning to `COc1ccc(CCNS(=O)(=O)c2ccc(C(=O)NCc3ccco3)cc2)cc1OC`, the reporter increase is -0.79% (inactive). The result for `CC12C(=O)N(c3ccccc3)C(=O)C1C(c1ccccc1)N1CCCN12` (stereo not given) reads 1.06% (inactive); that for `Cc1ccc(NC(=S)N2CCCC(c3ccccc3)=N2)cc1`, -4.54% (inactive); that for `CCN(CC)CCn1c(N)c(S(=O)(=O)c2ccccc2)c2nc3ccccc3nc21`, 12.4% (active). For `O=C(CSc1nc2[nH]ncc2c(=O)n1-c1ccccc1)N1CCCc2ccccc21`, the reporter increase is -1.42% (inactive). With `Cc1ccc(C(=O)Nc2nc(N)n(-c3ccccc3)n2)cc1`, the reporter increase was -0.93% (inactive). With `O=C(O)Cc1csc(NC(=O)CSc2nnnn2-c2ccc(O)cc2)n1`, the reporter increase is -2.13% (inactive). With `Cc1cc(C)nc(S/C=C/C(=O)c2ccccc2)n1`, the reporter increase was 1.73% (inactive). As for `S=c1nc2ccccc2c2nc(-c3cccnc3)[nH]n12`, the reporter increase was 1.58% (inactive). In the case of `Cc1cc(C)c2c(n1)nn1c(N3CCOCC3)cc(C)nc21`, the reporter increase is -0.28% (inactive). `O=C(/C=C/c1ccccc1Cl)Nc1ccc(S(=O)(=O)Nc2ncccn2)cc1`: the reporter increase is -1.98% (inactive). For `Cc1ccccc1NC(=S)NNC(=O)c1cccc(Br)c1`, the reporter increase is -1.44% (inactive).

`Cc1ccc2nc(C)c3c(c2c1)N(c1ccccc1)CC3`: the reporter increase is 2.22% (inactive). The result for `N#C/C(=C\c1ccc(-c2cccc([N+](=O)[O-])c2)o1)C(=O)NCCN1CCOCC1` reads 9.19% (active); that for `COc1ccc(-c2nn(C)c(=O)c3ccccc23)cc1CNC(=O)C1CCCCC1`, 0.26% (inactive); that for `NS(=O)(=O)c1ccc(CNC(=O)c2cnccn2)cc1`, 3.73% (inactive). The result for `Cc1c(Br)c([N+](=O)[O-])nn1CC(=O)N1CCN(Cc2ccccc2)CC1` reads 9.26% (active); that for `COc1ccccc1NC(=O)c1cc(Cl)nc2ccccc12`, 0.15% (inactive).

Turning to `COC(=O)c1sccc1NN1C(=O)c2ccccc2C1=O`, the reporter increase was -2.49% (inactive). For `C/C(CC(C)C)=N\Oc1nc(C)cc(C)n1`, the reporter increase is -1.74% (inactive). `CCOC(=O)c1sc2nc(SC)nc(-c3ccccc3)c2c1N`: the reporter increase was 0.82% (inactive).

`CNC(=O)c1csc(Cc2c(Cl)sc3ccc(Cl)cc23)n1`: the reporter increase is 0.14% (inactive).

Regarding `O=C1/C(=C/c2cccs2)SC(=S)N1C1CCS(=O)(=O)C1` (stereo not given), the reporter increase was 2.22% (inactive). The result for `Cc1cc(C(=O)OCC(=O)Nc2nccs2)c2ccccc2n1` reads -2.08% (inactive); that for `O=C(Nc1cc(C(F)(F)F)ccc1Cl)C(=O)N1CCCCC1`, 0.04% (inactive); that for `O=C(c1[nH]ncc1-c1ccc(Cl)cc1)C1CO1` (stereo not given), -0.11% (inactive). For `Cc1cc(C(=O)CSc2nc(N)cc(=O)[nH]2)c(C)n1Cc1ccco1`, the reporter increase was 2.39% (inactive). The result for `Fc1ccccc1/C=N/n1c(-c2cccnc2)n[nH]c1=S` reads 0.63% (inactive); that for `NC1=NC(=O)C(Cc2cccc(Cl)c2Cl)S1` (stereo not given), 9.04% (active); that for `Cc1ccc(-c2nc(SCC(=O)Nc3ccccc3OC(F)F)c3c(C)c(C(=O)O)sc3n2)cc1`, -1.68% (inactive). With `CC(C)CN(CC(C)C)CC(O)CN(c1ccccc1)S(=O)(=O)c1ccccc1[N+](=O)[O-]` (stereo not given) the figure was -0.95% (inactive); with `O=C(CSc1nnc(-c2cccs2)n1Cc1ccccc1)N1CCc2ccccc2C1`, 9.02% (active); with `O=C(CNC(=O)c1cc2c(s1)CCC2)Nc1ccccc1Br`, 5.95% (inactive). With `COC(=O)c1sccc1NC(=S)Nc1ccc(C)cc1`, the reporter increase was 2.58% (inactive). With `Cc1cccc(-[n+]2c(-c3cccc(Br)c3)[nH]c3nc4ccccc4nc32)c1`, the reporter increase is 1.73% (inactive). Take `COc1ccc(CN2C(=O)CC(Cc3ccc(C)cc3)C2=O)cc1OC` (stereo not given): the reporter increase is 10.8% (active).

In the case of `COc1ccc(CCn2c(NN=C3CCCC3)nc3c2c(=O)[nH]c(=O)n3C)cc1`, the reporter increase is -2.59% (inactive). As for `O=C(Cn1ncc(N2CCCC2)c(Br)c1=O)c1ccc(Cl)cc1`, the reporter increase is 9.08% (active). The result for `CN(C)S(=O)(=O)c1cccc(NC(=S)NCc2ccc3c(c2)OCO3)c1` reads 3.85% (inactive); that for `Nc1cccc(S(=O)(=O)Nc2ccc(SC(F)F)cc2)c1`, -0.8% (inactive); that for `COc1ccc(N2CCN(C(c3cc4ccc(C)cc4[nH]c3=O)c3nnnn3C3CCCC3)CC2)cc1` (stereo not given), 0.68% (inactive). With `COC(=O)c1ccc(S(=O)(=O)N(CCO)Cc2ccccc2)n1C`, the reporter increase is 0.33% (inactive).

Consider `COc1ccccc1N(C)S(=O)(=O)c1ccc(C(=O)NC2CCCCCC2)cc1`, for which the reporter increase was 1.14% (inactive). The result for `O=C(CN1CCSCC1)N/N=C/c1ccc(Cl)cc1` reads 2.89% (inactive); that for `Cc1ccc(S(=O)(=O)/N=C(/Nc2ccc3[nH]c(=O)[nH]c3c2)c2ccccc2)cc1`, -1.22% (inactive). For `O=C(Cc1ccccc1)NCc1ccc(F)cc1`, the reporter increase is 0.79% (inactive).

As to `O=C(Nc1nc2ccc(S(=O)(=O)N3CCCC3)cc2s1)C1CCCO1` (stereo not given), the reporter increase is -1.26% (inactive). For `COc1ccc(O)c(C(=O)c2cnc3c(c2)c(-c2ccc(F)cc2)c(C#N)c(=O)n3C)c1`, the reporter increase was 9.71% (active). With `CCC(C(=O)OCC(=O)Nc1ccccc1-c1ccccc1)c1ccccc1` (stereo not given) the figure was 3.65% (inactive); with `COc1ccc(-c2noc(-c3ccc(C)cc3)n2)cc1`, -0.18% (inactive); with `Cc1ccc(CC2CC(=O)N(c3nc(C)cc(C)n3)C2=O)cc1` (stereo not given), -2.45% (inactive). The result for `COCc1cc(=O)oc2cc(NS(=O)(=O)c3ccc(C)cc3)ccc12` reads 5.18% (inactive); that for `CCCCCCCCCCCCN1C(=O)CSC1c1cccnc1` (stereo not given), -0.61% (inactive). With `CCN(CC)CCNC(=O)CCCCCn1c(=O)[nH]c2cc(C(=O)OC)ccc2c1=O` the figure was -1.39% (inactive); with `CC(=O)N1CC[n+]2c(-c3ccc([N+](=O)[O-])cc3)csc21`, -3.06% (inactive); with `CCCNC(=O)NCc1ccc(N2CCCC2=O)cc1`, 10.3% (active).

For `CCC(=O)Nc1c(S(=O)(=O)c2ccccc2)c2nc3ccccc3nc2n1Cc1ccccc1`, the reporter increase was -1.34% (inactive). For `CN(Cc1nc(-c2cnccn2)no1)Cc1n[nH]c2c1CCCCC2`, the reporter increase was -0.67% (inactive).

In the case of `CCN(CC)c1ccc(NC(=O)c2ccc(Cl)nc2)cc1`, the reporter increase was 10.4% (active). With `O=c1cc(CSc2ccccn2)nc(N2CCN(c3ccccc3)CC2)[nH]1`, the reporter increase was 10.3% (active).
